Experimental data taken from PubChem BioAssay AID602350 (Broad Institute, 2012).
Potency and affinity values are given separately.

Biological target: Protein disulfide-isomerase (Homo sapiens) (UniProt P07237)
Test: inhibition of PDI-driven insulin aggregation – biochemical, turbidity, absorbance, cherry-picked samples, dose response (AID 602350);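 note: 0% = neutral controls and -100% = rutin hydrate positive control wells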
Conditions: recombinant PDI insulin aggregation, absorbance 650 nm, 90 min; series mostly up to 19.5 µM; activity change, negative = inhibition: at the top concentration;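 active = absorbance falls by 30% or more versus neutral controls, with a potency fitted within twice the top valid dose; inconclusive = no clear call, values can overlap the other calls; inactive = change opposite to expected direction, plus the rest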

Protein disulfide-isomerase (Homo sapiens), sequence (P07237 whole entry, looked up): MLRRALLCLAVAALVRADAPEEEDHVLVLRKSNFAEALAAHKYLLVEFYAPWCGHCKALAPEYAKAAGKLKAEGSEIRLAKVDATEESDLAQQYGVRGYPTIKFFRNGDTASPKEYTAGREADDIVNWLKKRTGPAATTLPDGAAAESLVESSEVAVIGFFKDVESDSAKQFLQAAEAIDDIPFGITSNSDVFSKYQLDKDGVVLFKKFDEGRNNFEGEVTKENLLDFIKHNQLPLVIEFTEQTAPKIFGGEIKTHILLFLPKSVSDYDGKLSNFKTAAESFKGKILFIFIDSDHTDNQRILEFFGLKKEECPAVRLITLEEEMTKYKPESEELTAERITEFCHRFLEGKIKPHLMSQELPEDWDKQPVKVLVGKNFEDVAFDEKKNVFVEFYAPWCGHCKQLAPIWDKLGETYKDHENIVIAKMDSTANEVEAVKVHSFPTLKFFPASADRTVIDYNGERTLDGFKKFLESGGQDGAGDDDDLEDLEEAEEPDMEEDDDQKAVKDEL

Activity change, negative = inhibition, inactive:
O=C(CN(CCc1ccccc1)C(=O)CNS(=O)(=O)c1ccccc1)NCC1CCCO1 (centres undefined) 6.4%
CCOC(=O)C(C)c1n[nH]c(=O)c2ccccc12 (centres undefined) -1.51%
CC(=O)Oc1ccccc1C(=O)C=Cc1cccc([N+](=O)[O-])c1 -11.6%
O=C1/C(=C\c2ccc(O)cc2)CCC1CNc1ccc(Cl)cc1 (centres undefined) 11.1%
Cc1cccc(C)c1NC(=O)CN1CCNCC1 12.2%
O=C1NC[C@H](Cc2ccccc2)N(C[C@H]2CCCN2C[C@H](Cc2ccccc2)N2C[C@H](Cc3ccc(O)cc3)N(CC3CCCCCC3)C(=O)C2=O)C1=O -0.123%
CC(C)c1ccc(/C=N/NC(=O)c2ccc(-n3cnnn3)cc2)cc1 12.5%
Cc1ccc(N(Cc2ccccc2)C(=O)c2cccc(S(=O)(=O)N3CC(C)OC(C)C3)c2)cc1 (centres undefined) 12.2%
CC(C)Oc1cccc(C(=O)NC(=S)Nc2cccc(NC(=O)c3ccccc3Cl)c2)c1 13.5%
Cc1ccc(CN(c2ccc(C(=O)NCc3ccccn3)cc2)S(C)(=O)=O)cc1 -11.6%
CC[C@]12c3[nH]c4cc(-c5ccco5)ccc4c3CCN1C(=O)[C@@H](CC(=O)NCC13CC4CC(CC(C4)C1)C3)C[C@@H]2C(=O)N1CCN(C(=O)c2ccco2)CC1 23.1%
O=C(Nc1nc2ccccc2s1)c1cccc(S(=O)(=O)N2CCc3ccccc32)c1 -4.05%
Cc1ccc2nsnc2c1NC(=O)c1cccnc1Cl 1.26%
CC1(c2ccc3ccccc3c2)NC(=O)N(CC(=O)Nc2cccc(S(=O)(=O)N3CCOCC3)c2)C1=O (centres undefined) -3.1%
COc1cc(C2C(C(C)=O)=C(O)C(=O)N2CCc2c[nH]c3ccccc23)ccc1O (centres undefined) -21.9%
Cc1nn(CC(=O)NCC2CCCO2)c(C)c1[N+](=O)[O-] (centres undefined) 11.8%
Cn1nnnc1SCC(=O)Nc1cc(C(F)(F)F)ccc1N1CCOCC1 -1.51%
NC(=O)c1nsc(C(=O)N(CC(=O)NCc2ccc(F)cc2)Cc2ccco2)c1N 0.167%
CCOC(=O)C1(CCOc2ccccc2)CCN(Cc2ccc(C(=O)OC)cc2)CC1 0.786%
CCOC(=O)C1(CCOc2ccccc2)CCN(Cc2ccccc2O)CC1 7.15%
C[C@@H]1CN([C@@H](C)CO)C(=O)c2cc(NC(=O)Cc3cn(C)c4ccccc34)ccc2O[C@@H]1CN(C)S(=O)(=O)c1ccc(F)cc1 -12.7%
COc1ccc(C2c3ccc(O)cc3Oc3ncn(CCCO)c(=N)c32)cc1 (centres undefined) -24.8%
O=C(CCc1ccc(O)cc1)NN=Cc1cc(Br)ccc1O 4.89%
CCOC(=O)C1(CCOc2ccccc2)CCN(Cc2ccc(OC)cc2)CC1 0.844%
S=C(NCCc1ccccc1)Nc1ccccn1 12.8%
CC(=O)N1CCC(C(=O)NCCOc2cccc(C)c2)CC1 9.17%
CCCc1cc(=O)[nH]c(SCCOc2ccc(OCC)cc2)n1 7.02%
Cc1cc(=O)c(C(=O)Nc2cccc(C(=O)NC3CC3)c2)nn1-c1ccccc1 21.8%
CCOc1c(Cl)cc(CNC(C)(C)CC(C)(C)C)cc1OC 0.928%
O=C(COC(=O)c1ccccc1NC(=O)c1ccco1)NCCC1=CCCCC1 15%
Cc1ccc2c(=O)n3c(nc2c1)C(Cc1ccc(O)cc1)NC(=O)c1cccnc1-3 (centres undefined) -11.4%
O=C(c1ccc(OCCN2CCCCC2)cc1)c1c(-c2ccc(O)cc2)sc2cc(O)ccc12 -12.5%
O=C(N/N=C/c1ccc(O)cc1)NC12CC3CC(CC(C3)C1)C2 -7.74%
C[C@H]1CN([C@@H](C)CO)C(=O)Cc2cc(NC(=O)Nc3ccccc3)ccc2O[C@H]1CN(C)Cc1ccccc1 -15%
C=CCn1c(SCC(=O)Nc2ccc(N(C)C)cc2)nnc1-c1cccc(C)c1 0.83%
CCOc1cc(N2CCOCC2)c(OCC)cc1NC(=O)Cc1ccccc1OC 14%
CCc1nc2ccc(C(=O)N(CC)CC(=O)Nc3c(F)cccc3F)cc2nc1CC 24.8%
CCN1CCN(Cc2ccc(NC(=O)c3cc(NC(=O)c4cc(-c5ccc(OC)cc5)n[nH]4)cc(OC)c3)cc2C(F)(F)F)CC1 -3.51%
c1ccc(Cn2nnc3c(Nc4ccc5c(c4)OCO5)nc(C4CC4)nc32)cc1 1.15%
